The results in this text go back to PubChem BioAssay (Tox21).

Test [1] in a line: cAMP Responsive Elements (CRE) small molecule antagonists, cell-based qHTS assay: qHTS cell viability counter screen (AID 2060913). Further: nearly all actives have a fitted effect of over 40% in size. In short, it runs like this: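 Cytotoxicity read in the same wells as the CRE-bla HEK293T antagonist assay: after 3 h compound with 0.25 uM NKH477 final and 2 h beta-lactamase substrate, CellTiter-Glo luminescence measured.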
(In general: qHTS replaces the single test concentration by a dilution series.)

Test [2] in a line: cAMP Responsive Elements (CRE) small molecule agonists, cell-based qHTS assay: qHTS cell viability counter screen (AID 2060914). Further: nearly all actives have a fitted effect of over 50% in size. In short, it runs like this: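 Cytotoxicity counter screen multiplexed with the CRE-bla reporter assay in HEK 293T cells: 3 h compound exposure at 37 °C, followed by CellTiter-Glo luminescence measured in the same wells.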

Results filed as inconclusive are left out. A call without a number means that no potency is given here. A number with no mark means an inactive call. Calls of active or inactive are those of the source. The call rests on the fitted dose curve; in most records, active means well fitted cell-killing curve with a large enough effect in the repeat runs; inconclusive means weak or mixed curves, or effect the other way; inactive means flat fitted curve, though single readings scatter.

`Cc1cc(-c2ccccc2)nnc1NCCN1CCOCC1`: the Potency result in test [1] was “inactive”. As to `N[C@@H](Cc1ccc(O)cc1)C(=O)O`, the viability change, negative = cytotoxic in test [1] was -0.963% [at 8.39 µM]. With `Cc1ccc(S(=O)(=O)NC(=O)NN2CC3CCCC3C2)cc1` (configuration not stated), the Potency entry in test [1] was “inactive”. For `COC(=O)c1ccccc1`, the Potency entry in test [1] and in test [2] was “inactive” each time. As for `C=CCCC`, the Potency result in test [1] is “inactive”. For `COc1cccc(OC)c1C(=O)O`, the Potency result in test [1] and in test [2] was “inactive” each time. Turning to `CCC(CC)C(C)CCOC(C)=O` (configuration not stated), the Potency result in test [1] was “inactive”. In the case of `NCCc1cnc[nH]1`, the Potency result in test [1] is “inactive”. As to `CN1CCC(=C2c3ccccc3C=Cc3ccccc32)CC1`, the Potency entry in test [1] is “inactive”.

Consider `CCCCN(CCO)CCCC`, for which the Potency result in test [1] and in test [2] was “inactive” in each case.

Regarding `O=C(c1ccc(O)cc1)c1ccc(O)cc1`, the Potency entry in test [1] and in test [2] was “inactive” throughout. Take `CCC/C=C/CO`: the Potency entry in test [1] and in test [2] was “inactive” in each case.
